This is one part of a sample in which hits are shown more often than they occur.
KDM5B inh: Primary screen for KDM5B Histone Demethylases FDH-coupled qHTS; Potency, µM (top dose mostly 57.7 µM), usual class: inhibitors; Lysine-specific demethylase 5B (Homo sapiens), Q9UGL1; KDM5B demethylase, FDH-coupled NADH fluorescence (FDH is formaldehyde dehydrogenase); hit rate 2.6% among 220,000; active means well fitted inhibition curve with a large enough effect; further: nearly all actives have a fitted effect of over 70% in size
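Inhibition is measured as reduced NADH fluorescence generation from FDH coupling to formaldehyde release. Truncated KDM5BΔAP at 200 nM final acts on H3K4me3 peptide (12.5 µM in substrate mix) in pH 7.5 HEPES buffer with Tween-20, 30 min, room temperature.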
Numbers stand for hits.

How did Cc1cc(Nc2cc(Cl)cc(Cl)c2)nc(-c2ccccc2O)n1 do in these assays?
KDM5B inh: inactive

What do the screens show for `CCCCC(=O)Nc1ccc(NC(=O)c2cccc3c(Br)cccc23)cc1OC`?
KDM5B inh: inactive

What do the screens show for `O=C(NCCNC(=O)c1c[nH]c2ccccc12)c1ccncc1`?
KDM5B inh: inactive

Results for COc1ccccc1N1CCN(c2nc(C)c3c(n2)CC(C)(C)CC3=O)CC1 ?
KDM5B inh: inactive

Results for O=C(c1sccc1-c1ccccc1)N1CCN(S(=O)(=O)c2cccc(F)c2)CC1 ?
KDM5B inh: inactive

How did O=C(CCc1ccccc1)Nc1ccc(-c2nc(-c3ccccc3)co2)cc1 do in these assays?
KDM5B inh: inactive

How did COc1ccc(C(=O)N2CCN(c3nnc4c(Cl)cccn34)CC2)cc1 do in these assays?
KDM5B inh: inactive

Results for O=[S+]1([O-])NC2(CCN(Cc3c[nH]c4ccccc34)CC2)COc2ccccc21 ?
KDM5B inh: inactive

Results for O=C(NCc1ccccc1)C(=O)Nc1cccc2[nH]ccc12 ?
KDM5B inh: inactive

Results for CCCNC(=O)CCc1ccnc(N2CCCC2)c1 ?
KDM5B inh: 22µM

How did COc1cc(-c2c(NC(=O)C(C)C)n(C)c3ccccc3c2=O)cc(OC)c1OC do in these assays?
KDM5B inh: inactive

How did CCc1ccc(C(=O)NC(Cc2ccccc2)C(=O)O)cc1 (centres undefined) do in these assays?
KDM5B inh: inactive

How did CCc1sc(C(=O)NCc2ccccc2OC)cc1C do in these assays?
KDM5B inh: inactive

What do the screens show for `C=C(C)Cn1c(N2CCN(CC(=O)OC)CC2)nc2c1c(=O)[nH]c(=O)n2C`?
KDM5B inh: inactive

Results for CN(C)c1cccc(C(=O)NC2CCN(c3cc(-c4ccc(Cl)cc4)[nH]n3)CC2)c1 ?
KDM5B inh: 32µM

Results for COc1ccc(NS(=O)(=O)c2ccc3oc(SCC(=O)N4CCCCCC4)nc3c2)cc1 ?
KDM5B inh: inactive

Results for COC(=O)[C@@H]1Cc2c([nH]c3ccccc23)[C@H]2C[C@@H](NCc3cccnc3)C[C@@H](c3ccc(F)c(F)c3)N21 ?
KDM5B inh: 25µM

Results for COC(=O)c1ccc(C)c(NC(=O)Cc2cc(C(C)=O)ccc2OC)c1 ?
KDM5B inh: inactive

How did CCOCCn1c(SCC(=O)OC)nc2c1c(=O)[nH]c(=O)n2C do in these assays?
KDM5B inh: inactive

What do the screens show for `COc1cc(C(=O)NCCc2ccccc2)ccc1OCC(=O)N1CCOCC1`?
KDM5B inh: inactive

What do the screens show for `O=C(NC1CC1)c1nc(-c2ccccc2)c2ccccn12`?
KDM5B inh: inactive

What do the screens show for `Cc1nn(-c2ccc(F)cc2)c(-n2cccc2)c1C(=O)NCCN1CCCCC1C` (centres undefined)?
KDM5B inh: inactive

What do the screens show for `CCN(Cc1cc2ccccc2[nH]c1=O)S(=O)(=O)c1ccc(C)cc1`?
KDM5B inh: inactive

Results for COc1ccc(-c2noc([C@@H]3CCCN3C(=O)c3ccc(F)c(Cl)c3)n2)cc1OC ?
KDM5B inh: inactive

How did COC(=O)CCn1c(SC(C)C(=O)c2ccc(F)c(F)c2)nc2ccccc2c1=O (centres undefined) do in these assays?
KDM5B inh: inactive

Results for CCc1ccc(C(CNC(=O)c2nn(C)c(=O)c3ccccc23)N(C)C)cc1 (centres undefined) ?
KDM5B inh: inactive

How did CCC(C(=O)NCCc1c[nH]c2cc(OC)ccc12)c1ccccc1 (centres undefined) do in these assays?
KDM5B inh: inactive

What do the screens show for `COc1cccc(-c2cc3c(=O)n(CCNC(=O)c4ccc5cc[nH]c5c4)ccn3n2)c1`?
KDM5B inh: 35µM

Results for CONC(=O)COC(c1ccccc1)c1ccccc1 ?
KDM5B inh: inactive

What do the screens show for `COc1ccc(-c2ccc3c(c2)C(=O)N2CCN(C(=O)C4CCNCC4)C[C@@H]2C(=O)N3)c(OC)c1`?
KDM5B inh: inactive

How did CCC(=O)C(=O)N1CCC2(CCCN(Cc3ccc(C(C)C)cc3)C2=O)C1 (centres undefined) do in these assays?
KDM5B inh: inactive

How did O=C(Nc1ccc2ncnc(N3CCCC3)c2c1)c1cccc(Br)c1 do in these assays?
KDM5B inh: 32µM

What do the screens show for `Cn1ncc2c(N)nc(NC3CC(c4cc(=O)[nH]c(C5CC5)n4)C3)nc21` (centres undefined)?
KDM5B inh: 20µM

What do the screens show for `COc1ccc(CN2CCN3C(=O)N(Cc4ccc(C)cc4)C[C@H]3C2)cn1`?
KDM5B inh: inactive

How did CCc1ccc(CNC(=O)c2cc3c(N4CCCC4)nc(C)cn3n2)cc1 do in these assays?
KDM5B inh: 25µM

How did CCC(C)NC(=O)CS(=O)(=O)Cc1cc(C)no1 (centres undefined) do in these assays?
KDM5B inh: inactive

What do the screens show for `O=C(c1cn2ccsc2n1)N1CC[C@@H](c2ccc3c(c2)OCO3)[C@H](O)C1`?
KDM5B inh: inactive

What do the screens show for `CC(C)CCNC(=O)C1CC(=O)N(c2n[nH]c3cccc(F)c23)C1` (centres undefined)?
KDM5B inh: inactive

Results for O=C(c1ccc2c(c1)OCO2)N1CCN2C(=O)N(Cc3cccnc3)C[C@H]2C1 ?
KDM5B inh: inactive
